Calls of active or inactive are those of the source. How the source made its calls: active means hit-call score of the fitted dose curve at least 0.9, where 1 is the maximum; inactive means score below 0.9.
Legend:
[1] = read-out: Vascular endothelial growth factor receptor 2 (Homo sapiens) (UniProt P35968); experiment: BSK_4H_VEGFRII: BioMAP Diversity Plus: 4H Assay for Vascular endothelial growth factor receptor 2 (VEGFR2) Biomarker Activity (AID 2283031); conditions: primary human endothelial cells (HUVEC); actives raise or lower the signal;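 on AC50: cell-surface VEGFR2 protein level quantified by ELISA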
Outline: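 ELISA read-out of VEGFRII in primary human umbilical vein endothelium, taken 24 h after chemical treatment. Responses are expressed relative to DMSO, with bidirectional fitting.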

[2] = read-out: Human Leukocyte Antigen - DR isotype (HLADR), HLA-DRA (gene 3122); experiment: BSK_BE3C_HLADR: BioMAP Diversity Plus: BE3C Assay for Human Leukocyte Antigen - DR isotype (HLADR) Biomarker Activity (AID 2283032); conditions: primary human bronchial epithelial cells; actives raise or lower the signal
Outline: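 Chemicals are dosed onto BE3C bronchial epithelial cultures of human origin and left 24 h. HLA-DR is then measured by ELISA, and the endpoint is fitted in both directions using DMSO as the activity baseline.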

[3] = read-out: Vascular cell adhesion molecule 1 (VCAM1), VCAM1 (gene 7412); experiment: BSK_4H_VCAM1: BioMAP Diversity Plus: 4H Assay for Vascular cell adhesion molecule 1 (VCAM1) Biomarker Activity (AID 2283033); conditions: primary human endothelial cells (HUVEC); actives raise or lower the signal
Outline: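 Chemicals are added to primary human umbilical vein endothelial cells. After 24 h, VCAM-1 levels are measured by ELISA. Values come from bidirectional fitting referenced to DMSO.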

[4] = read-out: Interferon-gamma inducible Protein 10 (IP10), CXCL10 (gene 3627); experiment: BSK_BE3C_IP10: BioMAP Diversity Plus: BE3C Assay for Interferon-gamma inducible Protein 10 (IP10) Biomarker Activity (AID 2283034); conditions: primary human bronchial epithelial cells; actives raise or lower the signal
Outline: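 IP-10 quantified by ELISA serves as the endpoint. Cells: primary human bronchial epithelium, read 24 h after compound addition. Activity is derived by bidirectional fitting with DMSO as negative control.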

[5] = read-out: Monokine induced gamma interferon (MIG), CXCL9 (gene 4283); experiment: BSK_BE3C_MIG: BioMAP Diversity Plus: BE3C Assay for Monokine induced gamma interferon (MIG) Biomarker Activity (AID 2283035); conditions: primary human bronchial epithelial cells; actives raise or lower the signal
Outline: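 ELISA quantified MIG after 24 h exposure of primary bronchial epithelial cultures, analysed in both directions relative to DMSO. Cytotoxicity tracked in parallel cultures by sulforhodamine B staining.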

[6] = read-out: Transforming growth factor beta 1 (TGFb1), TGFB1 (gene 7040); experiment: BSK_BE3C_TGFb1: BioMAP Diversity Plus: BE3C Assay for Transforming growth factor beta 1 (TGFb1) Biomarker Activity (AID 2283036); conditions: primary human bronchial epithelial cells; actives raise or lower the signal
Outline: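 Bronchial epithelial primary cells are treated with test chemical, then TGF-b1 is quantified by ELISA after 24 hours. Values derive from bidirectional fitting against DMSO, with cytotoxicity checked by SRB staining in parallel cultures.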

[7] = read-out: Plasminogen activator inhibitor-1 (PAI1), SERPINE1 (gene 5054); experiment: BSK_BE3C_PAI1: BioMAP Diversity Plus: BE3C Assay for Plasminogen activator inhibitor-1 (PAI1) Biomarker Activity (AID 2283037); conditions: primary human bronchial epithelial cells; actives raise or lower the signal
Outline: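 Values derive from bidirectional fitting against DMSO baseline of PAI-1 levels, measured by ELISA in human bronchial epithelial cells 24 h after compound addition.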

[8] = read-out: urokinase plasminogen activator (uPA), PLAU (gene 5328); experiment: BSK_BE3C_uPA: BioMAP Diversity Plus: BE3C Assay for urokinase plasminogen activator (uPA) Biomarker Activity (AID 2283038); conditions: primary human bronchial epithelial cells; actives raise or lower the signal
Outline: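 Bronchial epithelial cells (human, primary); chemical 24 h; uPA by ELISA; bidirectional fit vs DMSO. SRB (0.1%, after 10% TCA fixation, 560 nm) in parallel cultures for cytotoxicity.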

[9] = read-out: Urokinase-type plasminogen activator receptor (uPAR), PLAUR (gene 5329); experiment: BSK_BE3C_uPAR: BioMAP Diversity Plus: BE3C Assay for Urokinase-type plasminogen activator receptor (uPAR) Biomarker Activity (AID 2283039); conditions: primary human bronchial epithelial cells; actives raise or lower the signal
Outline: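 Steps: dose human primary bronchial epithelial cells, incubate 24 h, measure uPAR by ELISA, then fit gain- or loss-of-signal response bidirectionally relative to DMSO.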

[10] = read-out: Interleukin-6 (IL6), IL6 (gene 3569); experiment: BSK_CASM3C_IL6: BioMAP Diversity Plus: CASM3C Assay for Interleukin-6 (IL6) Biomarker Activity for (AID 2283040); conditions: primary human coronary artery smooth muscle cells; actives raise or lower the signal
[11] = read-out: Tissue plasminogen activator (tPA), PLAT (gene 5327); experiment: BSK_BE3C_tPA: BioMAP Diversity Plus: BE3C Assay for Tissue plasminogen activator (tPA) Biomarker Activity (AID 2283041); conditions: primary human bronchial epithelial cells; actives raise or lower the signal
Outline: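 Gain- or loss-of-signal in tPA, measured by ELISA, derived by bidirectional fitting against DMSO. Cells: human primary bronchial epithelial; read at 24 h after chemical dosing.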

[12] = read-out: Interleukin-8 (IL8), CXCL8 (gene 3576); experiment: BSK_CASM3C_IL8: BioMAP Diversity Plus: CASM3C Assay for Interleukin-8 (IL8) Biomarker Activity (AID 2283042); conditions: primary human coronary artery smooth muscle cells; actives raise or lower the signal;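 further: IL-8 protein level quantified by ELISA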
[13] = read-out: Human Leukocyte Antigen - DR isotype (HLADR), HLA-DRA (gene 3122); experiment: BSK_CASM3C_HLADR: BioMAP Diversity Plus: CASM3C Assay for Human Leukocyte Antigen - DR isotype (HLADR) Biomarker Activity (AID 2283043); conditions: primary human coronary artery smooth muscle cells; actives raise or lower the signal;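 further: cell-surface HLA-DR protein level quantified by ELISA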
[14] = read-out: Macrophage colony-stimulating factor (MCSF), CSF1 (gene 1435); experiment: BSK_CASM3C_MCSF: BioMAP Diversity Plus: CASM3C Assay for Macrophage colony-stimulating factor (MCSF) Biomarker Activity (AID 2283044); conditions: primary human coronary artery smooth muscle cells; actives raise or lower the signal;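 further: M-CSF protein amount quantified by ELISA after 24 h exposure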
[15] = read-out: Low-density lipoprotein receptor (LDLR), LDLR (gene 3949); experiment: BSK_CASM3C_LDLR: BioMAP Diversity Plus: CASM3C Assay for Low-density lipoprotein receptor (LDLR) Biomarker Activity (AID 2283045); conditions: primary human coronary artery smooth muscle cells; actives raise or lower the signal;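 further: LDLR protein level on the cell surface quantified by ELISA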
[16] = read-out: Monocyte Chemoattractant Protein-1 (MCP1), CCL2 (gene 6347); experiment: BSK_CASM3C_MCP1: BioMAP Diversity Plus: CASM3C Assay for Monocyte Chemoattractant Protein-1 (MCP1) Biomarker Activity (AID 2283046); conditions: primary human coronary artery smooth muscle cells; actives raise or lower the signal;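 further: MCP-1 level quantified by ELISA 24 h after dosing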
[17] = BSK_CASM3C_Proliferation: Cell Proliferation Assessment in the BioMAP Diversity Plus: CASM3C Assay (AID 2283047); conditions: primary human coronary artery smooth muscle cells;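 further: sulforhodamine B total protein stain as relative cell number at 560 nm; sub-confluent cells exposed 48 h before staining; fitted both ways against DMSO so gain or loss of cell number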
[18] = read-out: Monokine induced gamma interferon (MIG), CXCL9 (gene 4283); experiment: BSK_CASM3C_MIG: BioMAP Diversity Plus: CASM3C Assay for Monokine induced gamma interferon (MIG) Biomarker Activity (AID 2283048); conditions: primary human coronary artery smooth muscle cells; actives raise or lower the signal;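 further: MIG protein level measured by ELISA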
[19] = read-out: serum amyloid A (SAA), SAA1 (gene 6288); experiment: BSK_CASM3C_SAA: BioMAP Diversity Plus: CASM3C Assay for serum amyloid A (SAA) Biomarker Activity (AID 2283049); conditions: primary human coronary artery smooth muscle cells; actives raise or lower the signal;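 further: SAA protein level quantified by ELISA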
[20] = BSK_CASM3C_SRB: Viability Assessment in the BioMAP Diversity Plus: CASM3C Assay (AID 2283050); conditions: primary human coronary artery smooth muscle cells;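 further: total protein by SRB staining as cytotoxicity measure in parallel cultures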

Measured: AC50

CC(C)c1ccc(CO)cc1
inactive: all assays above

Cn1sc(Cl)cc1=O
active: [3] 20 µM | [10] 20 µM | [17] 6.81 µM
inactive: all other assays above

COP(=S)(OC)Oc1ccc(S(=O)(=O)N(C)C)cc1
inactive: all assays above

COC(=O)c1sccc1S(=O)(=O)NC(=O)Nc1nc(C)nc(OC)n1
inactive: all assays above

O=S(=O)(c1ccc(Cl)cc1)c1ccc(Cl)cc1
inactive: all assays above

CC(C)(C)CC(C)(C)c1ccc(O)cc1
active: [2] 19.3 µM | [3] 7.98 µM | [4] 16.6 µM | [5] 34.5 µM | [6] 14.7 µM | [7] 30.9 µM | [8] 26.6 µM | [9] 30 µM | [10] 12 µM | [11] 13.2 µM | [12] 30.3 µM | [13] 11.2 µM | [14] 11.3 µM | [15] 16 µM | [16] 11.9 µM | [17] 10.1 µM | [18] 26.4 µM | [19] 10.7 µM | [20] 13.7 µM
inactive: [1]

COP(=S)(OC)Oc1cc(Cl)c(Cl)cc1Cl
active: [3] 24.9 µM | [4] 19.1 µM | [7] 8.51 µM | [13] 20 µM | [14] 3.97 µM | [17] 29.3 µM | [19] 20 µM
inactive: all other assays above

CCCCC(CC)CO[N+](=O)[O-] (stereo not given)
active: [1] 31.9 µM | [2] 32.6 µM | [3] 30.5 µM | [10] 31.8 µM | [13] 28.2 µM | [14] 29.6 µM | [16] 20 µM | [20] 33.6 µM
inactive: all other assays above

COP(=S)(OC)Oc1c(Cl)cc(C)cc1Cl
active: [3] 26.9 µM | [12] 0.213 µM | [17] 20 µM
inactive: all other assays above

Nc1ncc([N+](=O)[O-])s1
inactive: all assays above

O=C(OC1CCCCC1)c1ccccc1C(=O)OC1CCCCC1
active: [1] 9.97 µM | [2] 13 µM | [3] 20.9 µM | [4] 20.9 µM | [11] 8.39 µM | [15] 34.2 µM | [17] 33.4 µM | [20] 20.9 µM
inactive: all other assays above

Oc1cccc2cccnc12
active: [2] 3.53 µM | [3] 1.96 µM | [4] 3.88 µM | [5] 5.47 µM | [6] 5.43 µM | [7] 3.45 µM | [8] 3.44 µM | [9] 4.95 µM | [11] 2.07 µM | [13] 3.97 µM | [17] 5.5 µM
inactive: [1] | [10] | [12] | [14] | [15] | [16] | [18] | [19] | [20]
